According to PubChem BioAssay (Tox21):
Results filed as inconclusive are left out. Where a call stands in place of a potency, no number is given. The source holds several records for some structures; these can differ, active in one and inactive in another. The source made the active and inactive calls. Unless noted, calls follow the shape of the dose curve; as a rule, active = well fitted curve in the direction sought with a large enough effect in the repeat runs; inconclusive = weak or mixed curves; inactive = no such curve, though single readings can be large; an effect the other way counts as inactive or inconclusive.

How the values were obtained:
[1] = target: Peroxisome proliferator-activated receptor delta (Homo sapiens) (UniProt Q03181); experiment: qHTS assay to identify small molecule agonists of the peroxisome proliferator-activated receptor delta (PPARd) signaling pathway (AID 743212; calls by dose curve)
Sequence of Peroxisome proliferator-activated receptor delta (Homo sapiens) (Q03181 whole entry, looked up): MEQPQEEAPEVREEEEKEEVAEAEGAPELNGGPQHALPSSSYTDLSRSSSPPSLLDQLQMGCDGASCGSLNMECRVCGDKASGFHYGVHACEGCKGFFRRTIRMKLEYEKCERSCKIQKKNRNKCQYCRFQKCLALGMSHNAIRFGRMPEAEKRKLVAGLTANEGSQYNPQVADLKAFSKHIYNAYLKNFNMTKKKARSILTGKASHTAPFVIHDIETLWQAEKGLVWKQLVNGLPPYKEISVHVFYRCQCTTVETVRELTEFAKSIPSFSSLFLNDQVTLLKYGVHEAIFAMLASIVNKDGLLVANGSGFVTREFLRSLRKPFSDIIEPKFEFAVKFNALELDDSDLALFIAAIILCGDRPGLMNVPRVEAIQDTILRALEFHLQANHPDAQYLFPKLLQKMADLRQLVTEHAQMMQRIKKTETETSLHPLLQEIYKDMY
Method in brief: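 Cells expressing a UAS-driven beta-lactamase reporter (PPARd-bla HEK293H) were given test compounds after a 5 h settle and kept at 37 C. Reporter activity was then measured as FRET fluorescence using LiveBLAzer B/G substrate.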

[2] = qHTS assay to identify small molecule antagonists of the peroxisome proliferator-activated receptor delta (PPARd) signaling pathway - cell viability counter screen (AID 743213); also: nearly all actives have a fitted effect of over 50% in size; also: potency is read from the fitted curve at half-maximal effect
Method in brief: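 PPARd-bla HEK293H cells (3000/well) got compound plus 300 nM L165041 agonist for 17 h at 37 C. Viability in the same wells came from CellTiter-Glo luminescence after 30 min at room temperature.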

[3] = target: Peroxisome proliferator-activated receptor delta (Homo sapiens) (UniProt Q03181); experiment: qHTS assay to identify small molecule antagonists of the peroxisome proliferator-activated receptor delta (PPARd) signaling pathway (AID 743215; active = well fitted inhibition curve with a large enough effect in the signal ratio in the repeat runs, not every such curve was filed as active; the % refers to the signal ratio;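 also: cells stimulated with agonist L165041 at 300 nM final during compound exposure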; also: potency is read from the fitted curve at half-maximal effect)
Method in brief: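 Cells: HEK293H with a UAS-driven beta-lactamase reporter responsive to PPARd. Compounds were co-added with L165041 (300 nM, final) and incubated 17 h at 37 C before a 2 h room-temperature FRET substrate step and fluorescence reading.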

[4] = qHTS assay to identify small molecule agonists of the farnesoid-X-receptor (FXR) signaling pathway - cell viability counter screen (AID 743218); also: nearly all actives have a fitted effect of over 45% in size; also: potency is read from the fitted curve at half-maximal effect
Method in brief: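 Cells were seeded, left 5 h at 37 C and 5% CO2, then dosed with compound in DMSO for 16 h. After the beta-lactamase FRET read, CellTiter-Glo was added and luminescence measured 30 min later.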

[5] = target: Bile acid receptor (Homo sapiens) (UniProt Q96RI1); experiment: qHTS assay to identify small molecule agonists of the farnesoid-X-receptor (FXR) signaling pathway (AID 743220; active = well fitted activation curve with a large enough effect in the signal ratio in the repeat runs, not every such curve was filed as active; the % refers to the signal ratio)
Sequence of Bile acid receptor (Homo sapiens) (Q96RI1 whole entry, looked up): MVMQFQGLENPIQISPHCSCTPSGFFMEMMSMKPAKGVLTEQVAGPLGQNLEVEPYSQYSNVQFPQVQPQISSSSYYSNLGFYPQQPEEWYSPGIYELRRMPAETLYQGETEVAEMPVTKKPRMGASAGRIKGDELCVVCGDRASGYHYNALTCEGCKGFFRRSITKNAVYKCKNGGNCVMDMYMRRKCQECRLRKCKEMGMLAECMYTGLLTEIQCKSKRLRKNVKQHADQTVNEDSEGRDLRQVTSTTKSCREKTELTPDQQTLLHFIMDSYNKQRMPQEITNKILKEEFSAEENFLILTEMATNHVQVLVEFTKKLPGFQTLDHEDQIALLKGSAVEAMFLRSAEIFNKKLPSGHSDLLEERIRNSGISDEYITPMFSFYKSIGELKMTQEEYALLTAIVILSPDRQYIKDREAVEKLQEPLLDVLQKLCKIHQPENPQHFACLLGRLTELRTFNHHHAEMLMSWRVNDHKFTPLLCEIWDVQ
Method in brief: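 FXR-UAS-bla HEK 293T cells carrying a UAS-driven beta-lactamase reporter were plated for 5 h at 37C/5% CO2, then exposed to DMSO-dissolved Tox21 10K compounds for 16 h at 37C. A LiveBLAzer B/G FRET substrate was loaded for 2 h at room temperature before fluorescence reading.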

[6] = qHTS assay to identify small molecule antagonists of the farnesoid-X-receptor (FXR) signaling pathway - cell viability counter screen (AID 743221; active = well fitted cell-killing curve with a large enough effect in the repeat runs, not every such curve was filed as active; also: nearly all actives have a fitted effect of over 50% in size; also: potency is read from the fitted curve at half-maximal effect)
Method in brief: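 Cytotoxicity counter screen run in the FXR-bla reporter wells: HEK 293T cells exposed to compound with 50 uM (final) chenodeoxycholic acid for 16 h, 37 C, then viability measured by CellTiter-Glo luminescence after 30 min, room temperature.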

[7] = target: Vitamin D3 receptor (Homo sapiens) (UniProt P11473); experiment: qHTS assay to identify small molecule agonists of the vitamin D receptor (VDR) signaling pathway (AID 743222; calls by dose curve)
Sequence of Vitamin D3 receptor (Homo sapiens) (P11473 whole entry, looked up): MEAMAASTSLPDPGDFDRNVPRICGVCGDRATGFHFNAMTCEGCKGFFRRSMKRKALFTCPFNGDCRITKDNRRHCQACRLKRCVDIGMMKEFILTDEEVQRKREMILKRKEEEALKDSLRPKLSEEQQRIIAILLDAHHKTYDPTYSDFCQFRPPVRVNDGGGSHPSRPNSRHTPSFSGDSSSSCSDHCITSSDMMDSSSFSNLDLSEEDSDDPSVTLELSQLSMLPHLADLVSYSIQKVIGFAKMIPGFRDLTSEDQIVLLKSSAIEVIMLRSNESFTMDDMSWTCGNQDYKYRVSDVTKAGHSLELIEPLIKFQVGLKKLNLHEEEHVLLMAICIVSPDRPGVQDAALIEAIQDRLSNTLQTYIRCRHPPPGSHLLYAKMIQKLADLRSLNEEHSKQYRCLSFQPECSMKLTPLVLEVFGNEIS
Method in brief: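 Cells carrying a VDR-driven beta-lactamase reporter are seeded at 2,000 per well and rested 4 h. Compounds in DMSO are added for 16 h at 37C, and FRET substrate fluorescence is measured after 2 h at room temperature.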

[8] = qHTS assay to identify small molecule agonists of the vitamin D receptor (VDR) signaling pathway - cell viability counter screen (AID 743224); also: nearly all actives have a fitted effect of over 50% in size; also: potency is read from the fitted curve at half-maximal effect
Method in brief: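 Cells: VDR-bla, 2,000/well, settled 4 h. Treatment: compounds in DMSO, 16 h, 37C/5% CO2. Readout: CellTiter-Glo luminescence after 30 min RT.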

[9] = qHTS assay to identify small molecule antagonists of the vitamin D receptor (VDR) signaling pathway - cell viability counter screen (AID 743225); also: nearly all actives have a fitted effect of over 50% in size; also: potency is read from the fitted curve at half-maximal effect
Method in brief: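 Cytotoxicity counter screen read by CellTiter-Glo luminescence (30 min, room temperature) in the same wells as the VDR-bla antagonist readout. HEK 293T VDR-UAS-bla cells had 16 h at 37C with compound and 3 nM (final) 1-alpha,25-dihydroxyvitamin D3, then 2 h with FRET substrate.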

[10] = qHTS assay to identify small molecule agonists of the endoplasmic reticulum stress response signaling pathway (AID 1159516; active = well fitted activation curve with a large enough effect in the signal ratio in the repeat runs, not every such curve was filed as active; the % refers to the signal ratio)
Method in brief: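 Cells are seeded at 1,500 per well and incubated overnight. Compounds in DMSO are added for 5 hr at 37 C, then beta-lactamase FRET substrate for 2 hr at room temperature, and fluorescence at 460 and 530 nm is measured.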

[11] = qHTS assay to identify small molecule agonists of the endoplasmic reticulum stress response signaling pathway - cell viability counter screen (AID 1159517; calls by dose curve)
Method in brief: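 Cpd-treated ESRE-bla HeLa (5 hr, 37 C) → LiveBLAzer 2 hr RT → CellTiter-Glo 30 min RT → luminescence.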

[12] = qHTS assay to identify small molecule antagonists of the retinoid-related orphan receptor gamma (ROR-gamma) signaling pathway - cell viability counter screen (AID 1159520); also: nearly all actives have a fitted effect of over 50% in size
Method in brief: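 Tet-on ROR gamma CHO cells (1,000/well) were plated 4 hr, given compounds in DMSO for 2 hr at 37 C, then induced with 1 uM final doxycycline for 16 hr. Viability was read as ATP by CellTiter-Glo luminescence after 30 min.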

[13] = target: Nuclear receptor ROR-gamma (Homo sapiens) (UniProt P51449); experiment: qHTS assay to identify small molecule antagonists of the retinoid-related orphan receptor gamma (ROR-gamma) signaling pathway (AID 1159521)
Method in brief: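 Antagonist read-out: drop in luminescence (ONE-Glo) from an RORE-LUC reporter in CHO cells with doxycycline-inducible ROR-gamma; 2 hr compound pretreatment, 1 uM doxycycline, 16 hr incubation at 37 C.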

[14] = qHTS assay to identify small molecule agonists of the AP-1 signaling pathway - cell viability counter screen (AID 1159525; calls by dose curve; also: nearly all actives have a fitted effect of over 55% in size)
Method in brief: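 Each titration point was normalised to DMSO and tetra n-octyl ammonium bromide controls. The read was Cell Titer Glo luminescence after 30 min at RT, following 5 h compound exposure of ME-180 AP-1-bla cells at 37 °C.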

[15] = qHTS assay to identify small molecule agonists of the AP-1 signaling pathway (AID 1159526; calls by dose curve)
[16] = target: Retinoic acid receptor RXR-alpha (Homo sapiens) (UniProt P19793); experiment: qHTS assay to identify small molecule agonists of the RXR signaling pathway (AID 1159527; calls by dose curve; also: nearly all actives have a fitted effect of over 35% in size)
Sequence of Retinoic acid receptor RXR-alpha (Homo sapiens) (P19793 whole entry, looked up): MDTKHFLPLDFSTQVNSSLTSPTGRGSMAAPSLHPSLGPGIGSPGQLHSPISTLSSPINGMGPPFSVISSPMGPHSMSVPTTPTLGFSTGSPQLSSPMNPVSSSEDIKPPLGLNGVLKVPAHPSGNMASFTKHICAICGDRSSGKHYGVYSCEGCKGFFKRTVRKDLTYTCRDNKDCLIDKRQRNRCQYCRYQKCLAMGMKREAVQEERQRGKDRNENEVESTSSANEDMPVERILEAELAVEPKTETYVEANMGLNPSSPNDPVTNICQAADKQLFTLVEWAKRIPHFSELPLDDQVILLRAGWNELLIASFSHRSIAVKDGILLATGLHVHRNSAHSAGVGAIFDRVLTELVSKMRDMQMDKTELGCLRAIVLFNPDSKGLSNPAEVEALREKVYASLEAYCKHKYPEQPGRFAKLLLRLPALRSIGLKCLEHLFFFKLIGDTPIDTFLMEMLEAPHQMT
Method in brief: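 Agonist-mode beta-lactamase reporter assay: HEK 293T RXR-alpha-UAS-bla cells treated 16 hr at 37 C with compounds, 9-cis retinoic acid as positive control. LiveBLAzer FRET substrate, 405 nm excitation, 460/530 nm emission.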

[17] = qHTS assay to identify small molecule agonists of the NFkB signaling pathway - cell viability counter screen (AID 1159515; calls by dose curve; also: series mostly up to about 61 µM; nearly all actives have a fitted effect of over 55% in size)
Method in brief: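 Cells are seeded (2,000 NFkB-bla ME-180 per well), rested overnight, and dosed with DMSO-dissolved compounds for 5 hr at 37 C. Viability is then read by CellTiter-Glo luminescence after 30 min at room temperature.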

[18] = qHTS assay to identify small molecule agonists of the peroxisome proliferator-activated receptor delta (PPARd) signaling pathway - cell viability counter screen (AID 743211); also: nearly all actives have a fitted effect of over 55% in size; also: potency is read from the fitted curve at half-maximal effect
Method in brief: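 Viability was measured as CellTiter-Glo luminescence (30 min, room temperature) in the same wells as the beta-lactamase readout. GeneBLAzer PPARd UAS-bla HEK293H cells received compound after 5 h plating and were incubated 17 h at 37 C.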

[19] = target: Vitamin D3 receptor (Homo sapiens) (UniProt P11473); experiment: qHTS assay to identify small molecule antagonists of the vitamin D receptor (VDR) signaling pathway (AID 743223; active = well fitted inhibition curve with a large enough effect in the signal ratio in the repeat runs, not every such curve was filed as active; the % refers to the signal ratio; also: potency is read from the fitted curve at half-maximal effect)
Method in brief: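 Antagonist mode: compound added to VDR-bla cells alongside agonist 1alpha,25-dihydroxyvitamin D3 (3 nM final), incubation 16 h at 37C. Read-out is LiveBLAzer FRET fluorescence, 2 h at room temperature.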

[20] = target: Bile acid receptor (Homo sapiens) (UniProt Q96RI1); experiment: qHTS assay to identify small molecule antagonists of the farnesoid-X-receptor (FXR) signaling pathway (AID 743217; active = well fitted inhibition curve with a large enough effect in the signal ratio in the repeat runs, not every such curve was filed as active; the % refers to the signal ratio)
Method in brief: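 Cells carrying a UAS-driven beta-lactamase reporter (GeneBLAzer FXR-UAS-bla HEK 293T) were plated and rested 5 h at 37 °C. Compounds in DMSO were added alongside chenodeoxycholic acid agonist at 50 uM final and left 16 h at 37 °C before FRET substrate readout.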

Row | Structure (SMILES) | Potency [1] | Potency [2] | Potency [3] | Potency [4] | Potency [5] | Potency [6] | Potency [7] | Potency [8] | Potency [9] | outcome [10] | Potency [11] | Potency [12] | Potency [13] | Potency [14] | Potency [15] | Potency [16] | Potency [17] | Potency [18] | Potency [19] | Potency [20]
1 | O=C(O)c1ccc(Cl)c(Cl)c1 | inactive | inactive | inactive | inactive | inactive | inactive | inactive | inactive | inactive | inactive | inactive | inactive | inactive | inactive | inactive | inactive | – | – | – | –
2 | CCCCCCCC(=O)[O-].CCCCCCCC(=O)[O-].[Zn+2] | – | inactive | – | inactive | – | – | inactive | inactive | inactive | inactive | inactive | inactive | inactive | inactive | inactive | inactive | – | – | – | –
3 | S=c1[nH]c2ccccc2s1 | inactive | inactive | – | – | – | inactive | – | – | – | – | – | – | – | inactive | – | – | inactive | – | – | –
4 | c1ccc(CSCc2ccccc2)cc1 | inactive | inactive | inactive | inactive | – | inactive | inactive | inactive | – | inactive | inactive | inactive | inactive | inactive | inactive | inactive | – | inactive | inactive | –
5 | CCCCCOC(=O)CCCC | – | – | – | inactive | inactive | – | inactive | – | inactive | inactive | – | inactive | inactive | inactive | inactive | inactive | – | inactive | inactive | inactive
6 | Cc1cc(N)c(S(=O)(=O)O)cc1Cl | inactive | inactive | inactive | inactive | – | – | inactive | inactive | – | inactive | inactive | inactive | inactive | inactive | inactive | inactive | – | inactive | – | –
7 | O=C(Nc1cccc(Cl)c1)OCC#CCCl | – | – | 11 µM (active) | – | – | – | – | 43.6 µM (active) | 54.9 µM (active) | – | – | – | – | inactive | – | – | inactive | 38.9 µM (active) | – | –
8 | COc1cccc(N)c1 | – | – | – | – | inactive | inactive | – | – | – | inactive | inactive | inactive | inactive | inactive | inactive | inactive | – | – | – | inactive
9 | CCCCCCOC(=O)c1ccc(O)cc1 | inactive | – | – | inactive | inactive | inactive | inactive | – | – | inactive | – | inactive | inactive | – | – | inactive | – | 38.9 µM (active) and inactive | – | –
10 | CCC(N)(CO)CO | inactive | – | inactive | inactive | – | inactive | inactive | inactive | inactive | inactive | – | inactive | inactive | inactive | inactive | inactive | – | inactive | – | –
11 | Cc1ccc(O)c(C(C)(C)C)c1 | inactive | 27.5 µM (active) | inactive | 24.5 µM (active) and inactive | – | 43.6 µM (active) | inactive | 19.5 µM (active) | 21.8 µM (active) | inactive | inactive | inactive | inactive | – | – | inactive | – | – | 13.8 µM (active) | –
